# Data taken from the supplement of paper PMC11624193, “Coupling cellular drug-target engagement to downstream pharmacology with CeTEAM” (Nature Communications, 2024).
# Several values for one entry are separate records, joined by “and”; a condition that tells them apart may be missing. Equal values may be shown once. Where a name gives a salt, the structure may show the parent alone. Unmarked numbers belong to inactive results.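 Rule for the calls: active = log2 fold change beyond 2 SD from the library mean after excluding viability outliers; inactive = within 2 SD.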
# Biological target: PARP1 L713F-nLuc biosensor (HCT116) (UniProt P09874)
# Assay: PARP1 L713F-nLuc/akaLuc ratio relative to DMSO control (biosensor stabilization) (fold change); higher = more PARP1 biosensor stabilization (target engagement / stabilizer), active = hit call of the paper
# Conditions: stock concentration (mM; final µM = stock mM x 1): 10; 24 h
# Chain of PARP1 L713F-nLuc biosensor (HCT116) (P09874 whole entry L713F, looked up): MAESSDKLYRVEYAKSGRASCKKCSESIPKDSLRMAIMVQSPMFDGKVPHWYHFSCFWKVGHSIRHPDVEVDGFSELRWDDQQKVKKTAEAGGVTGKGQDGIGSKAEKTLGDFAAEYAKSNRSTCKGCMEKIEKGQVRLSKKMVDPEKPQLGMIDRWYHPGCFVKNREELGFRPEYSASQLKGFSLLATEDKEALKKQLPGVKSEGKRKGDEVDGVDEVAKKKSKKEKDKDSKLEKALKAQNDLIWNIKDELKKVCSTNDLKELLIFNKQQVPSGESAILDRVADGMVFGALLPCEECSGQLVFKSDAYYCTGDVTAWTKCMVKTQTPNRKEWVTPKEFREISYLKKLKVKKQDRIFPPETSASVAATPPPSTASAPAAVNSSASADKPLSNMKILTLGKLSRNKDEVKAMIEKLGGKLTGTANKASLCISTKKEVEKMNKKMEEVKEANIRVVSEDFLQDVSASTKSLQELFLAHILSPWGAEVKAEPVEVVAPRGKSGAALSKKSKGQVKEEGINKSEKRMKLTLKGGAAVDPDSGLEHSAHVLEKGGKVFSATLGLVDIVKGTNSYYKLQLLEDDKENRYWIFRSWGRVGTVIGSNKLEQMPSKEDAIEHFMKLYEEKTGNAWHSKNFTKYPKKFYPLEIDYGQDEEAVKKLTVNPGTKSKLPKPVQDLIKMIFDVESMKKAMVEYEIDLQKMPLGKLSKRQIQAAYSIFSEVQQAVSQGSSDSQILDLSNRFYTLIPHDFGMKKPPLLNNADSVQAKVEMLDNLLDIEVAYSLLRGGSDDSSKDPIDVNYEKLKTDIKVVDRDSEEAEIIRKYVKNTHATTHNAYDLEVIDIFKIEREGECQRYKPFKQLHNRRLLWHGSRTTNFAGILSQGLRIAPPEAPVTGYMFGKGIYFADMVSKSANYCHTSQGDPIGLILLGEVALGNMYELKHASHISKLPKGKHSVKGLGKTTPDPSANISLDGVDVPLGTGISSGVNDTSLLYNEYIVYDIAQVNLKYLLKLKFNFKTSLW
row,SMILES,PARP1 L713F-nLuc/akaLuc ratio
1,O=[N+]([O-])c1c(Nc2cc(F)cc(Cl)c2)ccc2nonc12,1.45
2,CN(C)C(=N)N=C(N)N [Metformin D6 (hydrochloride)],1.08
3,CCn1c(-c2nonc2N)nc2c(C#CC(C)(C)O)ncc(OC[C@H]3CCCNC3)c21,1.03 and 0.895
4,CCCOc1ccn2c(C(C)=O)cc(-c3ccccc3S(C)(=O)=O)c2c1,0.733
5,C[C@@H]1CN(CC(=O)Nc2ccc3c(c2)Cc2cccc(-c4cc(=O)cc(N5CCOCC5)o4)c2S3)C[C@H](C)O1,0.788
6,CCN(CC)CCCC(C)Nc1c2ccc(Cl)cc2nc2ccc(OC)cc12 (configuration not stated) [Quinacrine Dihydrochloride Dihydrate],0.656
7,COC(=O)/C=C/c1ccccc1 [Methyl cinnamate],1.29
8,CN(C)[C@H]1CN(C2CCc3cccc(F)c32)C[C@@H]1c1ccc(N2CCN(S(C)(=O)=O)CC2)cc1 (some centres not stated),4.18 (active)
9,CC(C)(O)[C@H]1CC[C@H](Nc2ccc3ncc(-c4cccc(C(F)(F)F)c4)n3n2)CC1,0.732
10,CN(C)C[C@@H]1CCn2cc(c3ccccc32)C2=C(C(=O)NC2=O)c2cn(c3ccccc23)CCO1,0.636
11,COc1cc2ncnc(Nc3cc(Br)c(O)c(Br)c3)c2cc1OC,1.37
12,COCC(=O)Nc1cc(Sc2ccccc2)ccc1N=C(NC(=O)OC)NC(=O)OC [Febantel],1.6
13,C=CC(=O)Nc1cc(Nc2nccc(-c3cn(C)c4ccccc34)n2)c(OC)cc1N(C)CCN(C)C [Osimertinib (AZD9291)],0.371
14,NC(=O)/C(=C/n1cnc(-c2cc(C(F)(F)F)cc(C(F)(F)F)c2)n1)c1cncnc1 [Eltanexor (KPT-8602)],0.767
15,Cc1nc(Nc2cnn(C3CCNCC3)c2)nc2c1N(C)C(=O)c1cc3ccccc3cc1N2C,0.761
16,CNCCN(C)Cc1c[nH]nc1-c1ccc(O[C@H]2C[C@H](OCCC3CCOCC3)C2)cc1,0.64
17,COc1cc2c(cc1OC)-c1c(C)c3ccc(OC)c(OC)c3c[n+]1CC2 [Dehydrocorydaline],0.741
18,COc1ccc(Cn2ccc3ccc(C(=O)NO)cc32)cc1,1.04
19,COc1c(CN)cc(CN)cc1OCCCN1Cc2ccccc2C1 [MS31 (trihydrochloride)],0.851

row,SMILES,PARP1 L713F-nLuc/akaLuc ratio
1,CC(=O)Nc1ccccc1-c1cccc2c1[nH]c1ccccc12,0.622
2,N#Cc1ccc2ncnc(NCCc3ccccc3)c2c1 [Senexin A],1.24
3,COc1cc(OC)cc(-c2noc(N3CCN(C)C4(CCN(c5ccnc(C)c5)CC4)C3)n2)c1,0.971
4,Nc1nc(=S)c2[nH]cnc2[nH]1 [6-Thioguanine],1.43
5,C[C@@H]1O[C@@H](O[C@H]2[C@H](OC(=O)[C@]34CCC(C)(C)C[C@H]3C3=CC[C@@H]5[C@@]6(C)C[C@H](O)[C@H](O[C@@H]7O[C@H](CO)[C@@H](O)[C@H](O)[C@H]7O)C(CO)(CO)[C@@H]6CC[C@@]5(C)[C@]3(C)C[C@H]4O)OC[C@H](O)[C@@H]2O)[C@H](O)[C@H](O)[C@H]1O[C@@H]1OC[C@@H](O)[C@H](O[C@@H]2OC[C@](O)(CO)[C@H]2O)[C@H]1O [Platycodin D],0.771
6,NC(=O)c1nc(-c2c(F)cccc2Cl)oc1Nc1ccc(C(=O)N2CCOCC2)cc1,0.914
7,CS(=O)(=O)c1ccc(Oc2cc(F)cc(C#N)c2)c2c1[C@H](O)C(F)(F)C2,1.42
8,CC(=O)O[C@H]1C(=O)[C@@]2(C)[C@H]([C@H](OC(=O)c3ccccc3)[C@]3(O)C[C@H](OC(=O)[C@H](O)[C@@H](NC(=O)c4ccccc4)c4ccccc4)C(C)=C1C3(C)C)[C@]1(OC(C)=O)CO[C@@H]1C[C@@H]2O [Paclitaxel],2.97 (active)
9,O=C(/C=C/N1C[C@H]2C[C@@H]1CN2c1ccccn1)c1ccccc1O,1.3
10,COc1cc(C=CC(=O)O)cc(OC)c1O (stereo in doubt) [Sinapinic acid],0.83
11,"CCCS(=O)(=O)Nc1ccc(F)c(C(=O)c2c[nH]c3ncc(-c4ccc(Cl)cc4)cc23)c1F [Vemurafenib (PLX4032, RG7204)]",0.608
12,Oc1cc(O)c2c(c1)OC1(c3ccc(O)c(O)c3)Oc3cc(O)c4c(c3C2C1O)OC(c1ccc(O)c(O)c1)C(O)C4 (configuration not stated) [Procyanidin A1],1.43
13,O=C(O)CNC(=O)C1=C(O)CCN(Cc2ccc(Oc3ccc(Cl)cc3)nc2)C1=O,1.22
14,CC1(C)NC(=O)N(c2ccc([N+](=O)[O-])c(C(F)(F)F)c2)C1=O [Nilutamide],0.772
15,Cc1ccc(-n2nc(C(C)(C)C)cc2NC(=O)Nc2ccc(OCCN3CCOCC3)c3ccccc23)cc1 [Doramapimod (BIRB 796)],0.671
16,Cc1ccc2[nH]c3c(c2c1)CCCC3C(N)=O (configuration not stated),1.25
17,COc1cc(C)c(/C=C/C(C)=C/C=C/C(C)=C/C(=O)O)c(C)c1C [Acitretin],0.747
18,Cc1nc(Nc2n[nH]c3c2CN(C(=O)N[C@H](CN(C)C)c2ccccc2)C3(C)C)c2sccc2n1,5.51 (active)
